A short description of experiment [1]: qHTS profiling of the MIPE4 collection as inhibitors of Plasmodium falciparum (3D7) proliferation (AID 743344; call rule not given here;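 note: scaled between DMSO vehicle wells and 0.29 µM artemisinin as full inhibition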). The settings on record: P. falciparum 3D7 in erythrocytes, SYBR Green DNA fluorescence, 72 h; at 28.5 µM unless noted. In short, it runs like this: (§1)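 Parasite DNA was quantified by SYBR Green I fluorescence (ex 485, em 535 nm) after overnight lysis in saponin/Triton buffer at room temperature. Cultures at 0.3% parasitemia and 2.5% hematocrit were first exposed to compound for 72 h at 37 C; signals were normalised to artemisinin (0.29 uM) and vehicle wells.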
(In general: In qHTS, concentration-response curves come from the screen itself.)

The nature of experiment [2]: qHTS profiling of the MIPE4 collection as inhibitors of Plasmodium falciparum (DD2) proliferation (AID 743345; call rule not given here). The settings on record: P. falciparum Dd2 in erythrocytes, SYBR Green DNA, 72 h; at 28.5 µM unless noted. An outline of the steps:
as §1

Experiment [3] is described as follows: qHTS profiling of the MIPE4 collection as inhibitors of Plasmodium falciparum (DD2) proliferation (Rep 2) (AID 743346; call rule not given here). The note with it: P. falciparum Dd2 in erythrocytes, SYBR Green DNA, 72 h; at 28.5 µM unless noted. An outline of the steps: as §1
Experiment [4] can be described thus: qHTS profiling of the MIPE4 collection as inhibitors of Plasmodium falciparum (HB3) proliferation (AID 743347; call rule not given here;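 note: plate controls were DMSO vehicle wells for no effect and artemisinin wells for full effect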). The settings on record: P. falciparum HB3 in erythrocytes, SYBR Green DNA, 72 h; at 28.5 µM unless noted. An outline of the steps: as §1
Experiment [5] can be described thus: High-throughput drug toxicity screening in the BPDCN cell line Cal-1 (AID 1224825; call rule not given here). The settings on record: Cal-1 BPDCN cell viability, qHTS; at 45.8 µM (top of the series) unless noted. An outline of the steps:
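CellTiter-Glo luminescence after 48 h compound exposure; percent activity scaled with DMSO as 100% and bortezomib (9.2 uM final) as 0%. Cal-1 cells seeded at 500/well in RPMI, 10% FBS, no phenol red.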

The nature of experiment [6]: qHTS assay for measurement of the activity of small molecule inhibitors on Zika virus induced Caspase-3 activity in human iPSC derived neural progenitor cells (hNPCs) (AID 1224857). Note: % of control where 0% means no effect; nearly all actives have a fitted effect of over 65% in size. An outline of the steps:
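Values are percent inhibition of virus-induced caspase-3/7 signal, scaled between uninfected cells and ZIKV-infected cells. Infection used 2 FFU/cell for 6 h after 1 h compound exposure.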

The nature of experiment [7]: qHTS assay for measurement of the activity of small molecule inhibitors on Zika virus induced Caspase-3 activity in human astrocytoma cells (AID 1224859). Note: potency is the fitted concentration of half-maximal effect. In short, it runs like this:
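Compound added 1 h pre-infection; ZIKV 2 FFU/cell on SNB-19 cells, 6 h, 37 C/5% CO2. Caspase-Glo 3/7 luminescence; values as % inhibition of ZIKV-induced caspase activity.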

A short description of experiment [8]: qHTS Screen of the MIPE 4.0 Collection Against Ewings Sarcoma (RDES) (AID 1259252). Note: nearly all actives have a fitted effect of over 35% in size. Note: potency is the fitted concentration of half-maximal effect. An outline of the steps:
(§2)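 Dose series incubated 48 h with cells in RPMI plus 5% FBS, glutamine and penicillin/streptomycin; cell viability then quantified via CellTiter-Glo.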

Experiment [9] is described as follows: qHTS Screen of the MIPE 4.0 Collection Against Ewings Sarcoma (TC71) (AID 1259253). Note: nearly all actives have a fitted effect of over 40% in size. Note: potency is the fitted concentration of half-maximal effect. In short, it runs like this: as §2
Experiment [10] in a line: qHTS Screen of the MIPE 4.0 Collection Against Ewings Sarcoma (EW8) (AID 1259255).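 For viability: 100% = DMSO-treated cells and 0% = medium-only wells without cells.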 Note: nearly all actives have a fitted effect of over 35% in size. Note: potency is the fitted concentration of half-maximal effect. In short, it runs like this: as §2
Experiment [11] is described as follows: qHTS Screen of the MIPE 4.0 Collection Against Ewings Sarcoma (TC32) (AID 1259256). Note: nearly all actives have a fitted effect of over 45% in size. Note: potency is the fitted concentration of half-maximal effect. An outline of the steps: as §2
Experiment [12] is described as follows: qHTS profiling for inhibitors of Plasmodium falciparum (HB3) proliferation (AID 743324).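 Note: 100% = DMSO vehicle wells and 0% = artemisinin-treated control wells.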 The settings on record: Plasmodium falciparum HB3 blood-stage proliferation; at 28.7 µM (top of the series) unless noted. An outline of the steps:
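SYBR Green fluorescence (485 ex/535 em) of lysed cultures, incubated overnight at room temperature in the dark, quantifies parasite DNA. Infected erythrocytes at 0.3% parasitemia and 2.5% hematocrit were exposed 72 h; values normalized to DMSO and 0.29 uM artemisinin controls.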

The nature of experiment [13]: Identifying Small Molecule Inhibitors of Pancreatic Cancer Stem Cells (SN12C, Adherent) (AID 1259358).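 Note: cell survival measured after 48 h of compound exposure.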 An outline of the steps:
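Endpoint: ATP-based luminescence, 48 h drug exposure. Bortezomib at 9.2 uM final as full-kill control; DMSO vehicle as negative control; activity normalized between vehicle and cell-free wells.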

Experiment [14] is described as follows: Identifying Small Molecule Inhibitors of Pancreatic Cancer Stem Cells (Panc1, Adherent) (AID 1259362). Note: potency is the fitted concentration of half-maximal effect. The settings on record: Potency: viability. In short, it runs like this: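 Viability is scored by CellTiter-Glo luminescence 48 h after dosing, expressed as percent activity against vehicle and no-cell references. Spheroid formats rely on cells cultured 14 days in stem cell media beforehand.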

SMILES strings stand for the structures. Results filed as inconclusive are left out. Active and inactive are the calls of the source. Unless noted, calls come from the whole dose curve; as a rule, active = well fitted curve in the direction sought with a large enough effect; inconclusive = small, poorly fitted or top-dose-only effect, or another doubt; inactive = no such curve, though single readings can be large; an effect the other way counts as inactive or inconclusive.

In experiment [1], `N#CC1(c2cccc(C(=O)Nc3cc(Oc4ccc5nc(NC(=O)C6CC6)sc5n4)ccc3F)c2Cl)CC1` showed a parasite growth, % of DMSO control of 14.7%. The compound also gave a parasite growth remaining, % of DMSO control (lower = more inhibition) in [2] of 28.8%. The compound also displayed a parasite growth, % of control (lower = inhibition) in experiment [3] of 30.3%. In experiment [4], this compound returned a growth, % of control of 9.87%. In addition, the viability (% of control) in experiment [5] was determined as 43.3%. Besides, the Potency entry in [6] and in experiment [7] was “inactive” throughout. The Potency in experiment [8] is 16.6 µM (active); in experiment [9], 16.6 µM (active); in experiment [10], 20.9 µM (active).
As for `CN1CCN(c2ncc(-c3cc(Cl)cc(Cl)c3Cl)c(N)n2)CC1`, in experiment [5], the viability (% of control) is 22.1%. Moreover, the Potency entry in [6], in [7], in experiment [8], in experiment [10] and in experiment [11] was “inactive” throughout.
As for `CN[C@@H]1[C@@H](O)[C@@H](O[C@@H]2[C@@H](O)[C@H](O[C@H]3O[C@H](CN)[C@@H](O)[C@H](O)[C@@H]3O)[C@@H](N)C[C@@H]2NC(=O)[C@@H](O)CN)OC[C@]1(C)O`, in experiment [1], the parasite growth, % of DMSO control was determined as 94%. In [2], the parasite growth remaining, % of DMSO control (lower = more inhibition) was found to be 99.3%. This compound registered a parasite growth, % of control (lower = inhibition) in experiment [3] of 90.7%. This compound gave a growth, % of control in experiment [4] of 53.1%. Besides, the viability (% of control) in experiment [5] came to 100%. The Potency entry in experiment [6], in [7], in [9], in experiment [10] and in experiment [11] was “inactive” each time.
In experiment [1], `O=C1NC(=O)C(=Cc2ccc(-c3ccc(F)cc3O)o2)S1` gave a parasite growth, % of DMSO control of 34.3%. Further, the parasite growth remaining, % of DMSO control (lower = more inhibition) in [2] was found to be 71.3%. The compound also yielded a parasite growth, % of control (lower = inhibition) in [3] of 61.3%. In addition, the growth, % of control in [4] was determined as 34.2%. Moreover, in experiment [5], the viability (% of control) is 92.1%. In addition, the Potency was 14.8 µM (active) in experiment [7], 23.5 µM (active) in experiment [9] and 18.7 µM (active) in experiment [10].
In turn, `CCCCCCCCCCCCCCCC(=O)O[C@H]1[C@@H](O)[C@@H](O)[C@@H]([C@H](NC(=O)[C@@H]2C[C@@H](CCC)CN2C)[C@H](C)Cl)O[C@@H]1SC` showed a parasite growth, % of DMSO control in experiment [1] of 31.4%. In experiment [2], this compound came in with a parasite growth remaining, % of DMSO control (lower = more inhibition) of 11%. The parasite growth, % of control (lower = inhibition) in experiment [3] came to 20.4%. The compound also had a viability (% of control) in experiment [5] of 94.5%. Besides, the Potency result in experiment [6] and in [8] was “inactive” throughout. Besides, the Potency in experiment [9] is 13.2 µM (active).
`C=CCc1cccc(C=NNC(=O)CN2CCN(Cc3ccccc3)CC2)c1O` gave a parasite growth remaining, % of DMSO control (lower = more inhibition) in [2] of 23.3%. In experiment [3], this compound had a parasite growth, % of control (lower = inhibition) of 19.3%. For the same compound, the growth, % of control in [4] is 97.7%. The compound further yielded a viability (% of control) in experiment [5] of 11.1%. Also, in [6], the Potency entry was “inactive”. The Potency in [9] was 4.69 µM (active); in experiment [10], 10.5 µM (active); in experiment [11] it was 7.43 µM (active).
Turning to `O=C(Nc1cccc(Cl)c1)Nc1ncc(CCNc2ncnc3ccsc23)s1`, the remaining proliferation (% of control), lower = more inhibition in [12] is -0.601%. The parasite growth, % of DMSO control in [1] turned out to be 15.2%. The parasite growth remaining, % of DMSO control (lower = more inhibition) in [2] worked out at 67.5%. In experiment [3], this compound returned a parasite growth, % of control (lower = inhibition) of 39%. In addition, in experiment [4], the growth, % of control was 5.75%. Also, the viability (% of control) in experiment [5] was found to be 20.2%. In addition, the Potency result in [6], in experiment [7] and in experiment [13] was “inactive” in each case. Further, the Potency in experiment [8] is 1.18 µM (active); in [10], 0.235 µM (active); in experiment [11] it was 0.296 µM (active); in experiment [14], 18.7 µM (active).
As for `Nc1ncnc2c1ncn2[C@@H]1O[C@H](CO)[C@@H](O)[C@@H]1O`, the parasite growth remaining, % of DMSO control (lower = more inhibition) in [2] came out at 98%. Further, the parasite growth, % of control (lower = inhibition) in [3] was found to be 6.61%. For the same compound, the growth, % of control in experiment [4] was 6.56%. In addition, the Potency result in experiment [6] and in experiment [7] was “inactive” in each case. Also, the Potency in [8] was 16.6 µM (active); in experiment [9] it was 6.62 µM (active); in [10], 5.26 µM (active).

For the origin of these results see PubChem BioAssay (NCATS).
